# Source: PubChem
# HEK293 viab = cell viability loss counter-screen; HEK-293-SNCA-luc viability, GF-AFC fluorescence, 24 h; hit rate 0.12% among 150,000; AID 1671193; Potency, µM (doses to about 57.1 µM), for inactives: at the highest dose activity change, negative = cytotoxicity, usual class: cytotoxic;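 also: potency is read from the fitted curve at half-maximal effect; 0% = DMSO-treated cells and -100% = medium-only wells without cells; nearly all actives have a fitted effect of over 30% in size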
#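 Cytotoxicity counterscreen: after 24 h compound treatment of genome-edited SNCA-luciferase HEK-293 cells, live-cell protease substrate GF-AFC read by fluorescence after 30 min; activity scaled between DMSO (0%) and medium-only (-100%), curves Hill-fitted.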
# KDM5B inh = KDM5B demethylase inhibition. Q9UGL1. KDM5B demethylase, FDH-coupled NADH fluorescence (FDH is formaldehyde dehydrogenase). Potency, µM (doses to about 57.7 µM), hits mostly inhibitors. hit rate 2.6% among 220,000; also: potency is read from the fitted curve at half-maximal effect; 0% is about no effect; nearly all actives have a fitted effect of over 70% in size
# Target sequence (Q9UGL1 whole entry, looked up): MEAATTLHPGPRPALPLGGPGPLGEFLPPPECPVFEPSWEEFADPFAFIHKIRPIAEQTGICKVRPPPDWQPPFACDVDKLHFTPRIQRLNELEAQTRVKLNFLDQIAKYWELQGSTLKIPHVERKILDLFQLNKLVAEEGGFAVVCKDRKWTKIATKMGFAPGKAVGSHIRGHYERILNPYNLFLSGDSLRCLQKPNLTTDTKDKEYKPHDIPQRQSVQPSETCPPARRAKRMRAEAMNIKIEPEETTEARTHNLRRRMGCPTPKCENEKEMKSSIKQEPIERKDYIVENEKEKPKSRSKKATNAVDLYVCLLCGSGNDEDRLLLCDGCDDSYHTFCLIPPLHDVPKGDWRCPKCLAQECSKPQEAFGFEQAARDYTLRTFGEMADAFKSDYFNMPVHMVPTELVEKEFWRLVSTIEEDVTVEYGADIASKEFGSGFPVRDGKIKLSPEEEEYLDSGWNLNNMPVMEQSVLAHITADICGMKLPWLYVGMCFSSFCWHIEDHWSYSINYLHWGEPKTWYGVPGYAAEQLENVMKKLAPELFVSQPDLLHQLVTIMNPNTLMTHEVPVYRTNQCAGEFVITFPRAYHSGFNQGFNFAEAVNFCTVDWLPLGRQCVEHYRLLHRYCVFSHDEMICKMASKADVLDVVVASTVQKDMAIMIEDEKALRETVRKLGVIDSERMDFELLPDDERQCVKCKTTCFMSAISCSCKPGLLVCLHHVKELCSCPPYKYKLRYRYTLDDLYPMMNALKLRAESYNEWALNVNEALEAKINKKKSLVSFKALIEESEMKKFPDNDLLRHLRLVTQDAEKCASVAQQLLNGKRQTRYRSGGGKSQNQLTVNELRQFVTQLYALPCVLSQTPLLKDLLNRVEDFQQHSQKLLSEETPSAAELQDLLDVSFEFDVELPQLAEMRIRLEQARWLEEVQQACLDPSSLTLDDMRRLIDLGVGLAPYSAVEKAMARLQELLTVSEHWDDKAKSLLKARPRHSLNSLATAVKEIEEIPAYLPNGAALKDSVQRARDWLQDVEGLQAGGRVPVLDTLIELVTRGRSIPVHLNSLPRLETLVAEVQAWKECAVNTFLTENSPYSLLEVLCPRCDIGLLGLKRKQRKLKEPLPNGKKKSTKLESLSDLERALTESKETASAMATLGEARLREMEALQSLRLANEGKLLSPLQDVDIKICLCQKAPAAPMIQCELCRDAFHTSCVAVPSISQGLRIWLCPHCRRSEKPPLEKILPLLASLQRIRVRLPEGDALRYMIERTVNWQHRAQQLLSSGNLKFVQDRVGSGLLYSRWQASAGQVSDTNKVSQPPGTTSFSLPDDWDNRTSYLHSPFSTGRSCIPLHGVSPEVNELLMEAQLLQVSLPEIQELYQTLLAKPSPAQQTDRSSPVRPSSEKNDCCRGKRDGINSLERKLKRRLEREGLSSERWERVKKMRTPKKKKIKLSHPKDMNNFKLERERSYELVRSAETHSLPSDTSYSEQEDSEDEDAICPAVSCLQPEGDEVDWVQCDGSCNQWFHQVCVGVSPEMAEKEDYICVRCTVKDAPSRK
#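 Here, H3K4me3 peptide (12.5 µM in substrate mix) is demethylated by KDM5BΔAP, 200 nM final, after 10 min compound exposure. Formaldehyde product is coupled through FDH (0.25 U/mL in mix) to NADH fluorescence; 30-min ΔRFU feeds dose-response curves.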
# IP6K1 inh = inhibitors of human IP6K1; Q92551; IP6K1 kinase, ADP-Glo luminescence, 2 h; stronger effect = lower value; activity change, % (series mostly up to about 58 µM); hit rate 0.81% among 140,000; AID 1645851; in the data active = activity change below about -25%; also: % is scaled to controls: 0 for no effect and ±100 for the full control effect
#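 ADP-Glo luminescence measures ADP made by human IP6K1 during a 2 h RT reaction with ATP/IP6 (mix at 1.3 mM/130 uM); top library doses 57.5 and 19.1 uM final.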
# SNCA expr inhib = reduces expression of the alpha-synuclein gene | HEK-293 SNCA-luciferase knock-in, luminescence, 24 h | AID 1671194 | hit rate 0.17% among 140,000 | Potency, µM (titrated, usually from 57.2 µM), for inactives: at the highest dose activity change, negative = inhibition, usual class: inhibitors;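 also: potency is read from the fitted curve at half-maximal effect; plate controls were DMSO cells for no effect and cell-free wells for full effect; nearly all actives have a fitted effect of over 45% in size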
# * marks the source's active call; other numbers are inactive results; i = inactive; ? = inconclusive; nt = no result given; ! = not active in a repeat; [ ] = remark or other dose. Most compounds without a hit are left out; they make up all but 2.9% or so of the library. Unless noted, calls follow the shape of the dose curve; as a rule, active = well fitted curve in the direction sought with a large enough effect; inconclusive = small, poorly fitted or top-dose-only effect, or another doubt; inactive = no such curve, though single readings can be large; an effect the other way counts as inactive or inconclusive.
SMILES,HEK293 viab,KDM5B inh,IP6K1 inh,SNCA expr inhib
CC1(C)CC(=O)C2=C(C1)OC(=O)CC2c1ccc2ccccc2c1 (centres undefined),nt,i,nt,nt
Cc1cc(C)n2nc(C)c(C(=O)N[C@@H]3COCC[C@@H]3OCC3CC3)c2n1,7%,22µM*,10,1%
CCCn1c(C)cnc1CC1CCCN(Cc2cccc(OC)c2)C1 (centres undefined),-2%,nt,14,-7%
COc1ccc(-c2ccnc(N[C@H]3CO[C@H]4[C@@H]3OC[C@@H]4NC(=O)CC3(CC(=O)O)CCCC3)n2)cc1,1%,28µM*,-15,-4%
Cc1ccc(-c2ncc(NC(=O)c3cccs3)cn2)cc1,6%,32µM*,-5,73%
Fc1ccc(CN2CCC3(CC(Cc4ccccc4)=NO3)C2)cc1 (centres undefined),-12%[87.6 µM],32µM*,1,-6%[87.6 µM]
COc1ccc(NC(=O)Cn2nnc(C(=O)Nc3ccc(C)c(F)c3)c2N)cc1Cl,-8%,i,21,22%
Cc1c(OS(C)(=O)=O)ccc2c1O/C(=C\c1ccc3c(c1)OCO3)C2=O,nt,i,nt,nt
OCC1CN(c2ncccn2)CC12CCN(Cc1cccc3[nH]ccc13)CC2 (centres undefined),-1%,32µM*,1,37%
NC(=O)c1cccc(-c2cc3c(cn2)CN(Cc2ccncc2)CCN3)c1,6%[87.6 µM],?,12,7%[87.6 µM]
CCOc1cc(C#N)ccc1OCc1ccc(OC)c(F)c1,nt,i,nt,nt
CCn1cc(-c2cc3c(cn2)CN(Cc2cccnc2)CCN3)cn1,-2%[87.6 µM],32µM*,-13,142%[87.6 µM]
Cc1ccc(C)c(-c2cc3c(=O)n(CCNC(=O)c4ccc(N(C)C)cc4)ccn3n2)c1,1%,35µM*,-6,?
CCN(CC)c1ccc(C(=O)NCc2nnc3cc(-c4nc(C5CC5)no4)ccn23)cc1,?,?,6,?
COCCN1CCC2(C1)CN(C)c1ccc(C(=O)NCCOc3ccccc3)cc12 (centres undefined),8%[87.6 µM],?,16,97%[87.6 µM]
N#Cc1c(N)n[nH]c1CCCNC(=O)c1cc(-c2ccco2)nc2ccccc12,nt,i,nt,nt
Cc1ccc(C(=O)NCc2nnc3c(-c4nc(C5CC5)no4)cccn23)cc1F,-9%,?,7,-26%
Cc1nc(C)c(C(=O)N2CCC3(CC2)CN(c2ncccn2)CC3CO)s1 (centres undefined),3%,25µM*,-1,2%
O=C1[C@H]2CC[C@H](CN(Cc3ccc(-n4ccnc4)cc3)C2)N1CC1CCC1,-11%,20µM*,3,0%
COc1ccc(-c2ccnc(N[C@H]3CO[C@H]4[C@@H]3OC[C@@H]4NC(=O)CCCC(=O)O)n2)cc1,-1%,32µM*,-3,-12%
C[C@@]12C(=O)OC(=O)[C@@]1(C)C1CCC2O1,?,nt,nt,15µM*
O=C(Cc1ccc(Cl)cc1)NCCNC(=O)c1cccc(-c2ccc(C(F)(F)F)cc2)c1,8%[12.5 µM],nt,0,-28%
COc1ccc2[nH]c(C(=O)N[C@H]3COC[C@H]3Cc3cc(C)no3)c(C)c2c1,6%,22µM*,0,15%
CCSc1ncc(-c2c(-c3ccccc3)ncn2CC[C@@H](C)CO)cn1,-23%,14µM*,10,0%
COc1ccccc1-c1ccnc(N[C@H]2CO[C@H]3[C@@H]2OC[C@@H]3NC(=O)c2ccc(C)cc2)n1,-3%,?,0,5%
SMILES,HEK293 viab,KDM5B inh,IP6K1 inh,SNCA expr inhib
O=C(NCc1nnc2c(-c3nc(C4CC4)no3)cccn12)c1ccc(F)cc1,-7%,22µM*,3,-11%
c1ccc(-c2cc(NCCCOc3cccnc3)n3nccc3n2)cc1,-13%,22µM*,2,7%
Cc1ccc(NC(=O)C(C)n2nc(C(=O)O)c3ccccc3c2=O)cc1 (centres undefined),nt,i,nt,nt
COc1ccccc1-c1cc2c(ccn2C)c(C(=O)NCCc2ccccn2)n1,-10%[87.6 µM],35µM*,-6,58%[87.6 µM]
CCCc1noc(-c2cccn3c(CNC(=O)c4ccc(F)cc4)nnc23)n1,-13%,14µM*,17,19%
COCCCNC(=O)c1cc(-c2ccncc2)nc2ccccc12,nt,i,nt,nt
CC(=O)c1c(C)[nH]c(C(=O)C(C)OC(=O)c2ccc(F)cc2Cl)c1C (centres undefined),nt,i,nt,nt
O=C(c1ccc2c(c1)OCO2)N1CC2(C1)C(=O)Nc1ccccc12,-2%,i,-16,-5%
Cn1nc(C2CCNC2)c2c(C(=O)NCc3ccc(F)cc3)cc(C3CC3)nc21 (centres undefined),3%,79µM*,-1,-3%
CN(C)C[C@@H]1CN(c2ncccn2)C[C@H]1NS(=O)(=O)c1cccnc1,-8%,25µM*,2,6%
O=C(CCC[C@@H]1[C@H]2CCCN3CCC[C@@H](CN1Cc1ccccc1)[C@@H]23)NCCCn1cccn1,6%,22µM*,-1,-5%
C=CCNC(=O)c1cnn2c1CN(C(C)=O)CC2,3%[87.6 µM],i,-12,3%[87.6 µM]
Cn1cc(CN[C@H]2[C@H](O)[C@H](O)C[C@@H]2c2ccc(N3CCOCC3)nc2)cn1,-13%[87.6 µM],40µM*,-1,3%[87.6 µM]
Cc1noc(C)c1-c1cc2c(cc(C)n2C)c(-c2cccnc2)n1,7%[87.6 µM],35µM*,-22,61%[87.6 µM]
CN(C)c1cccc(C(=O)Nc2ncc(-c3cnn(C)c3)c3c2OCC3)c1,-5%[87.6 µM],i,-5,2%[87.6 µM]
O=C(O)CSCC(=O)N[C@H]1CO[C@H]2[C@@H]1OC[C@@H]2Nc1nccc(-c2cccc(F)c2)n1,-1%,25µM*,3,-21%
COc1ccc(C)cc1NC(=O)N1CCN(C)C2(CCC(=O)N(C)CC2)C1 (centres undefined),-5%,i,34,12%
Cc1cccc(CS(=O)(=O)N2CCC(C(=O)Nc3ccccc3C(=O)NC(C)(C)C)CC2)c1,nt,i,nt,nt
Cc1ccnc(NS(=O)(=O)c2ccc(NC(=O)Nc3ccc(S(=O)(=O)Nc4nccc(C)n4)cc3)cc2)n1,?,nt,-18,0.86µM*
CN1C[C@@H](NC(=O)Nc2cccc(C#N)c2)C[C@H]1c1nc(-c2ccc(Cl)cc2)no1,?,i,-13,?
O=C(Nc1ccccc1)c1nc2c(o1)CCN(Cc1cccs1)CC2,-2%[87.6 µM],?,-17,11µM*
Cc1ccc(C(=O)NC2CCN(c3nc4ncccc4o3)CC2)cc1,?,35µM*,3,1%[87.6 µM]
CNC(=O)[C@H]1C[C@]2(CCCCN(CCO)C2=O)N(C(=O)Cc2ccc(F)cc2)[C@H]1c1ccco1,nt,nt,-9,nt
Oc1cccc(CNC(c2ccccc2)c2ccccc2)c1,nt,i,nt,nt
COc1ccc(CCc2nc3nccc(-c4ccc5c(c4)OCCCO5)n3n2)cc1OC,5%,?,3,-12%
COc1ccc(C2(C(=O)N3CCC4(CC3)CC(N3CCOCC3)CCO4)CC2)cc1 (centres undefined),0%,i,7,-8%
COc1cc(CNC(=O)c2nc3nc(-c4ccccc4)c(Cl)cc3n2C)cc(OC)c1,-5%[87.6 µM],35µM*,14,-3%[87.6 µM]
COc1ccc(Cl)cc1C(=O)NCc1nnc2ccc(-c3ccc(C)c(C)c3)nn12,-29%,32µM*,-1,6%
Cc1ccc(C(=O)Nc2ccc(CN3CCN(C)CC3)c(C(F)(F)F)c2)cc1C#Cc1cnc2cccnn12,30µM*!,nt,22,?
